# PubChem BioAssay (NCI)
# About 83,000 compounds went through this panel and 20% of them were active in at least one assay; those are over-represented in the sample as a whole.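 Assay: single dose, 48 h. Readout: percent growth (0 = no net growth; negative = cell death). Active: <10.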 Active and inactive are the calls of the source.
# Test system: MDA-MB-468 breast
# Assay: NCI-60 one-dose screen, 48 h (100 = growth as untreated, 0 = no growth, -100 = all killed)
# Details: 10 µM unless noted
row,Structure (SMILES),growth
1,COc1cc(-c2c3c(cn2S(=O)(=O)c2ccccc2)-c2nc(N)sc2CC3)cc(OC)c1OC,23.4% (inactive)
2,COc1cccc(-c2nn(-c3ccccc3)cc2-c2ccnc(NCCCNC(=O)c3cccc(C(F)(F)F)c3)c2)c1,17.3% (inactive)
3,C#Cc1cccc(Nc2nc(Cl)nc3cc(NC(=O)CCl)ccc23)c1,-71% (active)
4,COc1cc2cc(OC(C)=O)c3cc4c(cc3c2c(OC)c1OC)OCO4,96.4% (inactive)
5,CC(C)(C)n1cc(-c2ccnc(NCCCNS(=O)(=O)c3ccc(C(F)(F)F)cc3)c2)c(-c2cccc(F)c2)n1,98.6% (inactive)
6,Clc1cc(Cl)cc(N2N=C(c3cccc(Nc4ccncc4)c3)CC2c2ccc3c(c2)OCO3)c1 (stereo not drawn),24.8% (inactive)
7,CCCCCCCCNc1cccc2c1C(=O)c1ccccc1C2=O,95.4% (inactive)
8,N#CC1(C#N)C2=C(CCCC2)NC(c2c(F)cccc2Cl)C1(C#N)C#N (stereo not drawn),53% (inactive)
9,CC(=O)N(C)C1CCc2c(sc(NC(=O)c3ccc(C(C)(C)C)cc3)c2C(N)=O)C1 (stereo not drawn),86.6% (inactive)
10,COC(=O)C(O)c1ccccc1 (stereo not drawn),112% (inactive)
11,Nc1ccc(Sc2ccc([N+](=O)[O-])c3nonc23)cc1,67.3% (inactive)
12,Nc1c(C(=O)Nc2cccc3ncccc23)sc2nc3c(cc12)CN(Cc1ccccc1)CC3,31.4% (inactive)
13,O=NN(CC(=O)NNc1ccccc1)CC(=O)NNc1ccccc1,77.7% (inactive)
14,COc1ccccc1N1CCN(C(=S)Nc2ccccc2)CC1,97% (inactive)
15,Nc1ccc(S(=O)(=O)O)c2cc(S(=O)(=O)O)cc(O)c12,106% (inactive)
16,COc1cc2cc(Oc3ccc(NC(=O)Nc4ccc(Cl)c(C(F)(F)F)c4)cc3)c(C)nc2cc1OCCN1CCOCC1,-13.5% (active)
17,O=C(/C=C/c1ccc2ccccc2c1)Nc1ncc(Cc2ccccc2)s1,64% (inactive)
18,CCCCCCCCCCCC(=O)OC(C)C(=O)Nc1ccccc1 (stereo not drawn),111% (inactive)
19,COc1cc(C2Nc3ccccc3S2)cc(CN2CCOCC2)c1O (stereo not drawn),26.3% (inactive)
20,Clc1ccc2[nH]c3c(NCCCN4CCOCC4)ncnc3c2c1,33.7% (inactive)
21,CC1=C2[C@@H](CC1)[C@]1(C)O[C@@](C3CCNCC3)(C[C@H]1OC(=O)CO)[C@H]2OC(=O)/C=C/c1ccccc1,75.3% (inactive)
22,OC1CCc2c(-c3ccc4ncnc(N5CCc6cc(F)c(Cl)cc65)c4c3)cncc21 (stereo not drawn),9.18% (active)
23,CN(C)CCCn1c2c(c3ccc(N4CCNCC4)cc3c1=O)C(=O)c1ccccc1-2,-17.2% (active)
24,CC(C)OP(=O)(OC(C)C)c1ncc(-c2ccc(C(F)(F)F)cc2)c(NC2CCCCCC2)n1,12.8% [33.3 µM] (inactive)
25,CN(C)CCNc1ccc2ncc(C#Cc3cncc(C(=O)Nc4ccc(CN5CCN(C)CC5)c(C(F)(F)F)c4)c3)n2n1,-67.9% (active)
26,COc1cc(OC)c2cc(C(=O)O)c(=O)oc2c1,99.9% (inactive)
27,Cc1onc2c(-c3ccccc3)n[nH]c(=O)c12,98.3% (inactive)
28,COc1ccc(N=Cc2c(O)ccc3c2oc2cc(Cl)c(O)c(Cl)c23)cc1,72.5% (inactive)
